Test results as given in PubChem BioAssay (Tox21).
Unmarked numbers belong to inactive results. Calls of active or inactive are those of the source. Calls come from the whole dose curve; as a rule, active = well fitted cell-killing curve with a large enough effect in the repeat runs; inconclusive = weak or mixed curves, or effect the other way; inactive = flat fitted curve, though single readings scatter.

assay: qHTS assay to identify small molecule HDAC inhibitors - cell viability counter screen (AID 1259365); conditions: HCT-116 viability, CellTiter-Glo ATP luminescence, 2 h; series mostly up to 92.4 µM; note: nearly all actives have a fitted effect of over 50% in size
Source text: U.S. Tox21 Program National Center for Advancing Translational Sciences [NCATS] NIH Chemical Genomics Center [NCGC] U.S. Environmental Protection Agency [EPA] National Institutes of Environmental Health Sciences [NIEHS] National Toxicology Program [NTP] U.S. Food and Drug Administration [FDA] Tox21 Assay Overview: Histone deacetylases (HDACs) are a group of epigenetic enzymes that regulate gene expression by histone deacetylation. HDACs are capable of introducing epigenetic modifications and such aberrations contribute to the onset and progression of several human diseases, thus making HDACs a popular therapeutic target. For identifying endogenous class I/II HDAC inhibitors a homogenous, luminogenic HDAC I/II cell based assay was used to measure the relative activity of class I and II HDACs from cells. Wild type HCT-116 cells were used to screen Tox21 compound libraries for identifying class I/II HDAC inhibitors.
Tox21 Assay Protocol Summary: HCT-116 cells were dispensed at 1,500 per well in 5uL of culture medium into white solid bottom 1536-well plates (Greiner Bio-One, Monroe, NC) using a Multidrop Combi (Thermo Scientific, Waltham, MA) dispenser. The assay plates were incubated at 37 C and 5% CO2 for an overnight, and then 23nL of compounds dissolved in DMSO and positive control were transferred using a Pintool station (Wako, San Diego, CA). The assay plates were incubated at 37C and 5% CO2 for 2hr. After compound treatment, 4uL of CellTiter-Glo reagent (Promega Corporation, Madison, WI) was added to each well of the assay plates using Flying Reagent Dispenser (FRD, Aurora Discovery, San Diego, CA) and incubated the assay plates at room temperature for 30min. The luminescence signal was quantified using a ViewLux plate reader (Perkin Elmer, Shelton, CT).
% is set by controls: 0 for no effect and ±100 for the full control effect.

SMILES | outcome | activity change, negative = cytotoxicity
N=C(N)c1ccccc1 | inactive | –
FC(F)OC(Cl)C(F)(F)F (stereo not given) | inactive | –
CCOC(=O)c1c(C)n(C)c2ccc(O)cc12 | inactive | –
Cc1c(NC(C)C)c(=O)n(-c2ccccc2)n1C | inactive | –
CCC(C)S (stereo not given) | – | 1.61% [at 3.27 µM]
COCCCOCCCOC | inactive | –
CC(=O)OCC(=O)[C@@]1(O)CC[C@H]2[C@@H]3CCC4=CC(=O)CC[C@]4(C)[C@H]3C(=O)C[C@@]21C | inactive | –
C[C@](N)(Cc1ccc(O)cc1)C(=O)O | – | -1.98% [at 8.39 µM]
N#Cc1ccc(C2CCCc3cncn32)cc1 (stereo not given) | inactive | –
O=C(O)c1ccccc1OP(=O)(O)O | inactive | –
NS(=O)(=O)c1ccc(C(=O)O)cc1 | inactive | –
CCN1CCC[C@H]1CNC(=O)c1cc(S(N)(=O)=O)ccc1OC | inactive | –
COC(=O)c1ccc(C)cc1C1=NC(C)(C(C)C)C(=O)N1 (stereo not given) | inactive | –
CCOC(=O)CC(C)=O | inactive | –
CCC=O | inactive | –
CC/C=C\CC/C=C/C(OCC)OCC | inactive | –
O=C1CC2CC1C1CCCC21 (stereo not given) | inactive | –
CC(C)NCC(O)c1ccc(NS(C)(=O)=O)cc1 (stereo not given) | inactive | –
CC(=O)Nc1ccc(S(N)(=O)=O)cc1 | inactive | –
Cc1cnc(NS(=O)(=O)c2ccc(N)cc2)nc1 | inactive | –

SMILES | outcome | activity change, negative = cytotoxicity
COC(=O)[C@@H](N)Cc1ccc(O)c(O)c1 | inactive | –
CC(C)CCCC(C)N (stereo not given) | inactive | –
Nc1ccc(S(=O)(=O)Nc2ccnn2-c2ccccc2)cc1 | – | 2.68% [at 19 µM]
CC1(C)CO[C@@H](CC(=O)O)CN1 | inactive | –
COC(=O)CC(C)=O | inactive | –
CS(=O)(=O)O | inactive | –
CCCCCCOC(=O)CCCCC(=O)OCCCCCC | inactive | –
COC(=O)C1=C(C)NC(C)=C(C(=O)OC)C1c1ccccc1[N+](=O)[O-] | inactive | –
C=C(C)CS(=O)(=O)O | inactive | –
CC(C)(C)c1nnc(NS(=O)(=O)c2ccccc2)s1 | inactive | –
N[C@H](C(=O)O)c1ccc(O)cc1 | – | -1.63% [at 19 µM]
CN1CC(=O)NC1=N | inactive | –
O=c1n(CCO)c(=O)n(CCO)c(=O)n1CCO | inactive | –
C[N+](C)(C)CC(O)CC(=O)[O-] (stereo not given) | inactive | –
O=c1cc(-c2ccccc2)oc2ccccc12 | inactive | –
CCCCCCCCS(=O)(=O)Cl | inactive | –
CC(C)OC(=O)c1ccccc1 | inactive | –
O=C(O)CCCl | inactive | –
O=C(c1ccccc1)C1CCCCC1 | inactive | –
CCCN(CCC)CCc1cccc2c1CC(=O)N2 | inactive | –
